Among all 48,000 compounds or so, about 13,000 (27%) showed an effect of 50% or more. The list shows a part of the results.
System: Wolbachia pipientis
Assay: Anti-Wolbachia Cell-Based Screen
Type: functional
Design: scale not given: in the data most compounds retested in dose-response had high values
Conditions: 5 µM

Point of comparison: `CCc1cnc(N2CCCC(CCC(N)=O)C2)nc1` (stereo not given), “Percent Effect” value 109.3%. Against it:
- O=C(NCC(O)c1ccc(F)c(F)c1)c1cccnc1O (stereo not given) — lower, -2.059%
- CCNc1ncc(CN2C[C@H](C3CC3)[C@@H](N)C2)cn1 — lower, -8.073%
- CC(C)Cc1cc(CNC(=O)c2cccc3c2NCCC3)no1 — lower, 2.864%
- Cn1c(=O)[nH]c(=O)n2c(CC(=O)Nc3ccccc3)cnc12 — higher, 114.1%
- Cc1cccc(NC(=O)Cc2cnc3n(C)c(=O)[nH]c(=O)n23)c1 — lower, 101.4%
- COCCn1ccc(=O)c(OCC(=O)Nc2ccccc2)c1C — lower, 9.271%
- Cn1c(=O)ccn(CC(=O)Nc2cccnc2)c1=O — lower, 18.35%
- Cc1nc2c(c(C)c1CC(=O)Nc1cccc(C#N)c1)c(=O)[nH]n2C — lower, -6.097%
- Cc1cccc(NCc2nn(C)c(=O)[nH]2)c1 — lower, -1.788%
- Cc1nnc(N2CCC(CCN(C)C)CC2)c(C#N)c1C — lower, 18.81%
- O=S(=O)(C1CC1)N1CCOC2(CCCN(c3ccccc3)C2)C1 (stereo not given) — lower, -6.387%
- COC(=O)N1C[C@H]2CC[C@@H]1CN(Cc1cscn1)C2 — lower, -5.87%
- Cc1ccc(N2CCCC(N(C)Cc3nc(C)c(C)o3)C2)nn1 (stereo not given) — lower, -10.05%
- Cn1cc(CN2CCC3(CC2)CN(c2cccnc2)C(=O)CO3)cn1 — lower, 89.07%
- O=C(O)C(F)(F)F.O=C1COC2(CCN(Cc3nccs3)CC2)CN1CC1CC1 — lower, -7.755%
- Cc1ccc(N2CC3(COCCN(Cc4cnn(C)c4)C3)OCC2=O)s1.O=C(O)C(F)(F)F (stereo not given) — lower, -8.814%
- O=C(O)C(F)(F)F.O=C(O)C(F)(F)F.O=C1COC2(CCN(Cc3cccnc3)CC2)CN1c1ccccc1 — lower, 95.43%
- O=C(O)C(F)(F)F.O=C(O)C(F)(F)F.O=C1COC2(COCCN(Cc3cccnc3)C2)CN1c1ccccc1 (stereo not given) — lower, -10.32%
- CN1CC(=O)N(c2cccc(F)c2)CC12CCN(Cc1ccncc1)C2.O=C(O)C(F)(F)F.O=C(O)C(F)(F)F (stereo not given) — lower, -24.86%
- O=C(O)C(F)(F)F.O=C(O)C(F)(F)F.O=C1COC2(CCN(Cc3ccncc3)CC2)CN1c1ccccc1 — lower, 106.6%
- CN1CC(=O)N(c2ccccc2)CC12CCN(Cc1nccs1)C2.O=C(O)C(F)(F)F.O=C(O)C(F)(F)F (stereo not given) — lower, -23.26%
- Cc1ccc(N2CC3(COCCN(Cc4ccncc4)C3)OCC2=O)s1.O=C(O)C(F)(F)F.O=C(O)C(F)(F)F (stereo not given) — lower, 7.716%
- O=C(O)C(F)(F)F.O=C1COC2(CCN(Cc3nccs3)CC2)CN1c1ccccc1 — higher, 109.8%
- CCS(=O)(=O)c1ncc(CN(C)CCc2ccccn2)n1CCOC — lower, -7.108%
- CC(C)(C)c1ccc(S(=O)(=O)CCNC(=O)c2cnccn2)cc1 — lower, -1.994%
- O=C(Nc1cc(C2CCOCC2)[nH]n1)c1cscn1 — lower, -9.479%
- O=C(O)C(F)(F)F.O=C1COC2(CCN(Cc3ccoc3)CC2)CN1c1ccccc1 — higher, 110.1%
- c1coc(-c2nc3c(c(N4CCCN5CCC[C@H]5C4)n2)CCNCC3)c1 — lower, -2.635%
- CC(=O)N1CCC(c2cccc(-c3cccc(C(=O)O)c3)n2)CC1 — higher, 150.5%
- CN1CCC(c2cccc(-c3ccc(C(=O)O)cc3)n2)CC1 — higher, 143.4%
- O=C(O)c1ccc(-c2cscn2)cc1 — lower, -4.979%
- CN1CCC(c2cccc(-c3cccc(C(=O)O)c3)n2)CC1 — higher, 172.2%
- Cc1nc(-c2cccc(C(=O)O)c2)c[nH]1 — lower, 12.51%
- CCC1CN(CC(=O)NCC(C)C)CCO1 (stereo not given) — lower, 14.46%
- CN(C)C(Cn1ccnc1-c1nccn1C)c1ccccc1Cl (stereo not given) — lower, -33.34%
- Cn1cnc(S(=O)(=O)NCC2(O)CCc3ccccc3C2)c1 (stereo not given) — lower, -0.2896%
- Cc1cc(C(F)(F)F)cc(N2CCN(Cc3ccccc3)CC(O)C2)n1 (stereo not given) — lower, -8.979%
- Cc1noc(C)c1C(=O)NCc1cc[nH]n1 — lower, -8.617%
- NC(=O)CCC1CCCN(Cc2cnc(N3CCCCC3)nc2)C1 (stereo not given) — lower, 104.2%
- Cc1cccc(C)c1OC1CN(Cc2cnc(N3CCCC3)nc2)C1 — lower, 1.788%
- O=C(O)CCc1cc2n(n1)CCN(Cc1cnc(N3CCCC3)nc1)C2 — lower, -15.82%
- NC(=O)CCC1CCCN(c2ncnc3c2Cc2ccccc2OC3)C1 (stereo not given) — lower, -12.56%
- N[C@H]1CN(Cc2cnc(N3CCCC3)nc2)C[C@@H]1C1CC1 — lower, -16.17%
- c1nc(N2CCCC2)ncc1CN1CCCC(CN2CCCCC2)C1 (stereo not given) — lower, 95.39%
- CCc1cnc(N2CCCOC(CN3CCCC3)C2)nc1 (stereo not given) — lower, -1.454%
- COc1ccccc1-c1ncc(CN2CCCC(CCC(N)=O)C2)s1 (stereo not given) — lower, 16.75%
- O=C(N[C@H]1CN(C2CCOCC2)C[C@@H]1C1CC1)c1ccon1 — lower, -9.557%
- CN(Cc1cc[nH]n1)C(C(=O)O)c1ccc(Cl)cc1 (stereo not given) — lower, -11.22%
- Cc1cnn(-c2ccc(S(=O)(=O)N(C)CC(C)(CO)CO)cc2F)c1 — lower, -2.822%
